VACV Venus inh: qHTS for Stage-Specific Inhibitors of Vaccinia Orthopoxvirus: Venus Reporter Primary qHTS | Vaccinia virus Venus reporter expression, fluorescence | Potency, µM (series often up to 36.5 µM), usual class: inhibitors | 330,000 compounds, 0.46% hits | AID 720580, 2013; calls by dose curve; tested in A549 cells; also: nearly all actives have a fitted effect of over 30% in size
HCV inhibitor: qHTS Assay for Inhibitors of Hepatitis C Virus (HCV); Huh7.5.1 HCVcc-Cre infection, luciferase reporter, 44 h; Potency, µM (doses to about 41.8 µM), most hits filed as inhibitors; 340,000 compounds, 3.4% hits; AID 651820, 2012; active = well fitted inhibition curve with a large enough effect; inconclusive = small, poorly fitted or top-dose-only effect, or another doubt; inactive = no such curve, though single readings can be large or run the other way
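Whole-lifecycle infectious HCVcc-Cre system; cells 1,000/well, compound then virus (~0.5 moi) added 4 h after plating, 44 h culture. Luciferase read 15 sec following 15 min substrate incubation, room temp.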
FMDV inh: High Throughput Screening for Foot and Mouth Disease Virus Antivirals; FMDV antiviral cell-based qHTS; Potency, µM (highest dose often 57.9 µM), hits mostly inhibitors; 410,000 compounds, 1.2% hits; AID 1159524, 2015; calls by dose curve; tested in HEK293T cells; also: read-out not given here; nearly all actives have a fitted effect of over 45% in size
Vaccinia mCherry: qHTS for Stage-Specific Inhibitors of Vaccinia Orthopoxvirus: mCherry Reporter Primary qHTS | 310,000 compounds, 0.63% hits | Potency, µM (doses to about 36.5 µM), usual class: inhibitors | Vaccinia virus mCherry reporter infection, fluorescence; calls by dose curve; tested in A549 cells; also: nearly all actives have a fitted effect of over 35% in size
HCMV antiviral: qHTS Assay for inhibitors of the human cytomegalovirus (HCMV); HFF cells, HCMV-luciferase reporter, 72 h; stronger effect = lower value; activity change, negative = inhibition, % at 57.5 µM; 410,000 compounds, 4.5% hits; AID 1259415, 2018; in the data active = activity change below about -60%; inconclusive = no clear call, values can overlap the other calls; inactive = above about -39%
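Two compound doses tested in HFFs infected with HCMV-luciferase, MOI 1 PFU/cell, 72 h at 37C. Lysate luminescence read with OneGlo; data normalized against buffer-only and 10uM Salinomycin inhibitor controls.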
Large screens that a line does not name were inactive; ! = not active in a repeat. An excerpt weighted towards active compounds, which were near 7.3% of everything screened.

CC(C)CCn1c(N)c(C(=O)NCc2cccs2)c2nc3ccccc3nc21	HCV inhibitor 14µM
CCOC(=O)c1cc2c(=O)n3ccccc3nc2n(CCOC)c1=NC(=O)c1c(-c2c(F)cccc2Cl)noc1C	HCV inhibitor inconclusive, HCMV antiviral -60.6!
COc1ccc(NC(=O)Nc2ccc(OC)c(OC)c2)c([N+](=O)[O-])c1	none
CC(C)OCCCNC(=O)c1c(N)n(Cc2cccs2)c2nc3ccccc3nc12	VACV Venus inh 28µM, HCV inhibitor 10µM, HCMV antiviral -74 (no result: Vaccinia mCherry)
O=C1c2c(O)cc(O)cc2O[C@H](c2ccc(O)c(O)c2)[C@H]1O	HCV inhibitor 0.56µM
COc1ccc(Cl)cc1NC(=O)NCC1CCN(Cc2cc(C)ccc2C)CC1	HCV inhibitor inconclusive, FMDV inh inconclusive (no result: VACV Venus inh, Vaccinia mCherry)
CCOC(=O)c1sc(NNC(=O)c2ccc(C)cc2)nc1C	none
COc1ccc(OCC(O)Cn2c(=N)n(Cc3ccccc3)c3ccccc32)cc1 (stereo unspecified)	HCV inhibitor 10µM, FMDV inh inconclusive (no result: VACV Venus inh, Vaccinia mCherry)
CCOC(=O)c1nc(NNC(=O)c2ccc([N+](=O)[O-])cc2)sc1C	VACV Venus inh inconclusive, HCV inhibitor inconclusive, Vaccinia mCherry inconclusive, HCMV antiviral -97
Cc1ccc(-c2nc(CN3CCN(C(=O)C4CCCO4)CC3)cs2)cc1 (stereo unspecified)	FMDV inh inconclusive, HCMV antiviral -71 (no result: HCV inhibitor)
CCN1CCN(S(=O)(=O)c2ccc(Cl)c(C(=O)Nc3ccccc3N3CCCCC3)c2)CC1	HCV inhibitor 13µM
Cc1ccc(C)c(-n2c3nc(=O)[nH]c(=O)c-3cc3cc([N+](=O)[O-])ccc32)c1	FMDV inh 28.2µM, HCMV antiviral inconclusive
CCCCCN(CCCCC)c1ccc(/C=C/c2ccnc3ccccc23)cc1	none (no result: HCV inhibitor, FMDV inh, HCMV antiviral)
COc1ccc(CN2C[C@H](COCc3ccccc3)Oc3cccc(Oc4ccc(C(C)C)cc4)c3S2(=O)=O)cc1	none (no result: VACV Venus inh, HCV inhibitor, FMDV inh, Vaccinia mCherry)
CC(=O)Nc1nc(C)c(-c2csc(Nc3cccc(C(C)=O)c3)n2)s1	HCV inhibitor 10µM (no result: VACV Venus inh, Vaccinia mCherry)
COCC(C)N1C(=O)Cc2c1nc(N)c1c(N)nc(N3CCN(c4ccccc4F)CC3)c(C#N)c21 (stereo unspecified)	HCV inhibitor inconclusive, FMDV inh 32µM, Vaccinia mCherry inconclusive, HCMV antiviral inconclusive
N#CC1c2ccccc2C=CN1C(=O)c1ccc(N(CCCl)CCCl)cc1 (stereo unspecified)	none (no result: HCV inhibitor)
O=C1Cc2cc(NS(=O)(=O)c3ccc([N+](=O)[O-])cc3)cc3c2N1CCC3	VACV Venus inh inconclusive, Vaccinia mCherry 10µM
Cc1cccc(Nc2nnc(SC3CCOC3=O)s2)c1C (stereo unspecified)	HCMV antiviral -81
Cc1nn(Cc2ccc(Cl)cc2Cl)c(C)c1NC(=O)c1sc2ccccc2c1Cl	none
O=C1C(Cl)=C(N2CCOCC2)C(=O)N1CCc1ccccc1	none
N#CC1c2ccccc2C=CN1C(=O)N(c1ccccc1)c1ccccc1 (stereo unspecified)	HCV inhibitor inconclusive, FMDV inh 31.6µM, Vaccinia mCherry inconclusive
CC(C)n1ncc2c(C(=O)Nc3cccc(C#N)c3)cc(C3CC3)nc21	HCV inhibitor 11.2µM, FMDV inh inconclusive, HCMV antiviral -90.9 (no result: VACV Venus inh, Vaccinia mCherry)
CCNC(=O)c1cccc(NC(=O)c2cc(C3CC3)nc3c2cnn3C(C)C)c1	HCV inhibitor inconclusive
COc1ccc(OC)c2sc(N(CCCN(C)C)C(=O)CCS(=O)(=O)c3ccccc3)nc12	VACV Venus inh inconclusive, HCV inhibitor inconclusive, FMDV inh 35µM, Vaccinia mCherry inconclusive
C/C(=N\Nc1cc(N2CCOCC2)nc(C)n1)c1cccc([N+](=O)[O-])c1	HCV inhibitor 11.2µM, FMDV inh inconclusive (no result: VACV Venus inh, Vaccinia mCherry)
COc1cccc(N2CCN(C(=O)Cn3nc(C)n4c(cc5c(OC)cccc54)c3=O)CC2)c1	none (no result: HCV inhibitor)
c1ccc(-c2nc(SCC3CCCCO3)n[nH]2)cc1 (stereo unspecified)	none (no result: HCV inhibitor, FMDV inh, HCMV antiviral)
O=C(NCC1CCCO1)c1cc2ccccc2cc1O (stereo unspecified)	none
CCN1CCc2c(sc(NC(=S)NC(=O)c3cccc(F)c3)c2C(N)=O)C1	none (no result: HCV inhibitor, FMDV inh, HCMV antiviral)
CN(C)CCCN(C(=O)c1ccc(Br)s1)c1nc2cc3c(cc2s1)OCO3	VACV Venus inh 13µM, HCV inhibitor inconclusive, Vaccinia mCherry 10µM, HCMV antiviral -103
CCOc1ccc(CNCc2c(C(=O)O)c(C)n(Cc3ccc(C)cc3)c2C)cc1	none (no result: HCV inhibitor)
COc1ccc(S(=O)(=O)c2snnc2C)cc1	HCMV antiviral inconclusive (no result: VACV Venus inh, Vaccinia mCherry)
Cc1ccc(C(=O)c2cn(CC(=O)NCc3ccccc3Cl)c3nc(C)ccc3c2=O)cc1	none (no result: HCV inhibitor)
CS(=O)(=O)c1ccc(Cl)c(NC(=O)CCl)c1	VACV Venus inh inconclusive, HCV inhibitor inconclusive, FMDV inh 25µM, Vaccinia mCherry inconclusive
COc1ccc([N+](=O)[O-])cc1NC(=O)Nc1ccc(OC)c(OC)c1	VACV Venus inh inconclusive, HCV inhibitor 2.82µM, FMDV inh 35.5µM, Vaccinia mCherry inconclusive, HCMV antiviral -72.4
CC(=O)Nc1nc(C)c(-c2csc(Nc3cccc([N+](=O)[O-])c3)n2)s1	VACV Venus inh inconclusive, HCV inhibitor inconclusive, Vaccinia mCherry 5µM
CC(C)n1ncc2c(C(=O)O)cc(C3CC3)nc21	none (no result: VACV Venus inh, Vaccinia mCherry)
Cc1nn(Cc2ccc(Cl)c(Cl)c2)c(C)c1NC(=O)c1sc2ccccc2c1Cl	HCV inhibitor 22.4µM, FMDV inh 31.6µM, Vaccinia mCherry inconclusive
CCOC(=O)C1=C(C)N=c2s/c(=C\c3ccc(O)c([N+](=O)[O-])c3)c(=O)n2C1c1ccccc1OC (stereo unspecified)	FMDV inh inconclusive, HCMV antiviral inconclusive
O=C(Nc1ccc(Cl)cc1Cl)c1cc(S(=O)(=O)N2CCN(c3ccccc3F)CC2)ccc1F	HCMV antiviral -65 (no result: HCV inhibitor)
COc1ccccc1-c1noc(CCCC(=O)Nc2cc(C)ccc2C)n1	none (no result: HCV inhibitor)
CCCN1C(=O)c2cc(C(=O)Nc3ccccc3OC)ccc2C1Nc1ccccc1OC (stereo unspecified)	HCV inhibitor 11µM, FMDV inh inconclusive
CCN1C(=O)c2ccccc2Sc2ccc(NC(=O)c3ccc(C)c(F)c3)cc21	FMDV inh inconclusive, Vaccinia mCherry inconclusive (no result: HCV inhibitor)
COc1ccc(OC)c(NC(=O)c2c(N3CCCC3=O)c3cc(OC)ccc3n2C)c1	none (no result: HCV inhibitor)
COCCn1c(N)c(C(=O)NCc2cccs2)c2nc3ccccc3nc21	HCV inhibitor inconclusive, HCMV antiviral inconclusive (no result: VACV Venus inh, Vaccinia mCherry)
COc1cccc(-c2nc(CS(=O)(=O)CC(=O)NCCC(C)C)c(C)o2)c1	HCV inhibitor inconclusive
CSc1ncc(C(=O)NCc2ccc(F)cc2)c(-c2ccccc2)n1	none (no result: HCV inhibitor)
Cc1ccc(-c2cc3nn(-c4ccccc4)c(N)c3c(=O)o2)cc1	HCV inhibitor 10µM (no result: VACV Venus inh, Vaccinia mCherry)
c1ccc(Nc2c3c(nc4ccccc24)CCC3)cc1	HCV inhibitor inconclusive, FMDV inh inconclusive, Vaccinia mCherry inconclusive, HCMV antiviral inconclusive
